The source made the active and inactive calls. Rule for the calls: active = hit-call score of the fitted dose curve at least 0.9, where 1 is the maximum; inactive = score below 0.9.
What was measured:
[1] = ATG_PBREM_CIS: Attagene CIS-FACTORIAL HepG2 Assay for human Phenobarbital-responsive Enhancer Module (PBREM) (AID 2282955); settings: HepG2 PBREM cis-reporter, Attagene multiplexed transcription; actives raise or lower the signal
Summary of the method: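 HepG2 cells transiently transfected with multiple cis-regulated reporter units measure endogenous transcription factor activity; 24 h compound exposure. Reporter mRNA quantified by RT-PCR, fluorescent labelling, HpaI digestion and capillary electrophoresis; bidirectional fit versus DMSO.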

[2] = biological target: Paired box protein Pax-6 (Homo sapiens) (UniProt P26367); test: ATG_Pax6_CIS: Attagene CIS-FACTORIAL HepG2 Assay for human Paired Box 6 (PAX6) (AID 2282956); settings: HepG2 CIS-FACTORIAL PAX6 reporter transcription, RNA readout; actives raise or lower the signal
Chain of Paired box protein Pax-6 (Homo sapiens) (P26367 whole entry, looked up): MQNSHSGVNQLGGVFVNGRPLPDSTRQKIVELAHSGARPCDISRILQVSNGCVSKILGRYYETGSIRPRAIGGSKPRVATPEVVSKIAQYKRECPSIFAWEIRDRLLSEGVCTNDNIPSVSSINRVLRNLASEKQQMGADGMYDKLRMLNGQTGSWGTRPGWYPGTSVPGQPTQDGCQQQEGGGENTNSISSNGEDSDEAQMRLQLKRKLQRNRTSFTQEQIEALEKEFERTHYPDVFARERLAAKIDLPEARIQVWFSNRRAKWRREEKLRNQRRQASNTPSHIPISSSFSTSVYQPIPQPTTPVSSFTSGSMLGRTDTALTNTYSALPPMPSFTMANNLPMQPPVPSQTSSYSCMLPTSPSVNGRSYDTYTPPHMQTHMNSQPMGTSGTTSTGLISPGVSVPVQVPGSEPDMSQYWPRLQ
Summary of the method: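 Multiplexed cis-reporter HepG2 system; 24 h treatment; reporter mRNA read by RT-PCR/CE fluorescence; bidirectional fit vs DMSO.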

[3] = ATG_PXRE_CIS: Attagene CIS-FACTORIAL HepG2 Assay for human Pregnane X Receptor Element (PXRE) (AID 2282957); settings: HepG2 Attagene CIS-FACTORIAL PXRE reporter, mRNA; actives raise or lower the signal
Summary of the method: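 Transiently transfected HepG2 cells were dosed and incubated for 24 h. RNA was then isolated, DNase-treated, reverse-transcribed and reporter sequences amplified. Labeled, HpaI-digested fragments were quantified by capillary electrophoresis against DMSO.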

[4] = ATG_PPRE_CIS: Attagene CIS-FACTORIAL HepG2 Assay for human Peroxisome Proliferator-activated Response Element (PPRE) (AID 2282958); settings: HepG2 PPRE cis-element reporter, Attagene transcription factor profiling; actives raise or lower the signal
Summary of the method: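 HepG2 cells are transiently transfected with multiplexed cis-promoter reporter units to report endogenous PPAR activity. After 24 h dosing, reporter mRNA is read by RT-PCR and capillary electrophoresis. Fitting is bidirectional against DMSO.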

[5] = ATG_RORE_CIS: Attagene CIS-FACTORIAL HepG2 Assay for human RAR-related Orphan Receptor Element (RORE) (AID 2282959); settings: HepG2 Attagene cis-factorial RORE reporter, mRNA; actives raise or lower the signal
Summary of the method: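 HepG2 cells carrying transiently transfected cis-regulated reporter units; RORE-driven reporter mRNA quantified 24 h post-dosing by RT-PCR, 6-FAM primer extension, HpaI digestion and capillary electrophoresis. Bidirectional fit versus DMSO.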

[6] = ATG_Sox_CIS: Attagene CIS-FACTORIAL HepG2 Assay for human SRY-box transcription factor (SOX) (AID 2282960); settings: HepG2 Attagene cis-factorial SOX reporter, mRNA; actives raise or lower the signal
Summary of the method: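 HepG2 cells transiently transfected with multiple cis-regulated reporter units, then dosed for 24 h. Reporter mRNA quantified by RT-PCR, fluorescent labelling, HpaI digestion and capillary electrophoresis; bidirectional fit versus DMSO.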

[7] = biological target: Transcription factor Sp1 (Homo sapiens) (UniProt P08047); test: ATG_Sp1_CIS: Attagene CIS-FACTORIAL HepG2 Assay for human Specificity Protein 1 (Sp1) (AID 2282961); settings: HepG2 Sp1 cis-reporter transcription, actives raise or lower the signal
Chain of Transcription factor Sp1 (Homo sapiens) (P08047 whole entry, looked up): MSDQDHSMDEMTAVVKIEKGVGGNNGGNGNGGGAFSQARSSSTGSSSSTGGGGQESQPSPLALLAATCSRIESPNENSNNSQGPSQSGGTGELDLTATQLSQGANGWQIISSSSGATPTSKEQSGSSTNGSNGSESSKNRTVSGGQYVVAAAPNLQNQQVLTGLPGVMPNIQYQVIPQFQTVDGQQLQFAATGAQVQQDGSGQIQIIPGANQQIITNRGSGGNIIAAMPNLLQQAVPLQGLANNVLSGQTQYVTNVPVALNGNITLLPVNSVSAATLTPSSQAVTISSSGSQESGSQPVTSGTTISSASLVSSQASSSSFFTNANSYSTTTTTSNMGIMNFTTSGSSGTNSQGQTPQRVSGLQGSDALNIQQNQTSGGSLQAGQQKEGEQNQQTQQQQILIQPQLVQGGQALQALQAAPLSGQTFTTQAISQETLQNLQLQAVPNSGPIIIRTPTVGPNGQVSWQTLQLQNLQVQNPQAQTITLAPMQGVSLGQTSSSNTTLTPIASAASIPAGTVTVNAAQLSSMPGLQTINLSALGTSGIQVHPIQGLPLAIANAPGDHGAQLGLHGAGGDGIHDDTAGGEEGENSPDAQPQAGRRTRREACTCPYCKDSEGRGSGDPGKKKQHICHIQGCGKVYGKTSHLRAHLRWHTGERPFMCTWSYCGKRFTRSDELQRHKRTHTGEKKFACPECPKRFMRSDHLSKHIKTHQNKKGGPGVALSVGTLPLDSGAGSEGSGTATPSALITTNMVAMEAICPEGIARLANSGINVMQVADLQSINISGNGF
Summary of the method: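 HepG2 cells transiently transfected with multiplexed cis-regulated reporter constructs, chemical exposure 24 h. Reporter mRNA quantified by RT-PCR with capillary electrophoresis; bidirectional fit relative to DMSO.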

[8] = ATG_SREBP_CIS: Attagene CIS-FACTORIAL HepG2 Assay for human Sterol Regulatory Element Binding (SREBP) (AID 2282962); settings: HepG2 Attagene cis-factorial SREBP reporter, mRNA; actives raise or lower the signal
Summary of the method: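 mRNA induction of transfected cis-promoter reporters in HepG2 cells, 24 h post-dose. Detection: RT-PCR with 6-FAM-labelled products, HpaI digest, capillary electrophoresis. DMSO served as negative control and baseline.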

[9] = biological target: Signal transducer and activator of transcription 3 (Homo sapiens) (UniProt P40763); test: ATG_STAT3_CIS: Attagene CIS-FACTORIAL HepG2 Assay for human Signal Transducer and Activator of Transcription 3 (STAT3) (AID 2282963); settings: HepG2, Attagene cis-factorial STAT3 reporter transcription; actives raise or lower the signal
Chain of Signal transducer and activator of transcription 3 (Homo sapiens) (P40763 whole entry, looked up): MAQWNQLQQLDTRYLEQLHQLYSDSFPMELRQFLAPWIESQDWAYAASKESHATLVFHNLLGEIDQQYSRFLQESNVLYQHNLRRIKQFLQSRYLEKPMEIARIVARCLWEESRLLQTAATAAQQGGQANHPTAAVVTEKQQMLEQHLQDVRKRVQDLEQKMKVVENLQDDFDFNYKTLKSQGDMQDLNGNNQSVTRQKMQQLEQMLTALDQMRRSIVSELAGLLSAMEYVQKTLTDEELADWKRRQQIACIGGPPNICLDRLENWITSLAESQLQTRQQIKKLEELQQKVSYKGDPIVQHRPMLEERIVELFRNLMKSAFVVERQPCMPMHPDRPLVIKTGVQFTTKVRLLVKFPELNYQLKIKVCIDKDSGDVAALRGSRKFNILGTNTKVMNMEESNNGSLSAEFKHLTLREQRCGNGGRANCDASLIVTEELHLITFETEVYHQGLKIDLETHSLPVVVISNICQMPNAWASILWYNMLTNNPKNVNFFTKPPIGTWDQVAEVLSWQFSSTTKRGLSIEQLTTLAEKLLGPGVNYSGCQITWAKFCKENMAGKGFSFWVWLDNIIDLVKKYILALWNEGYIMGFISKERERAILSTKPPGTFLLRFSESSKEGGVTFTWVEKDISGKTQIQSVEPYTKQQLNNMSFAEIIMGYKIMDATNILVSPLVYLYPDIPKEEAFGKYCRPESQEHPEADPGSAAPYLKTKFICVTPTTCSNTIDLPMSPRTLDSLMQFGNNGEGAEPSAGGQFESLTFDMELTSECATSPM
Summary of the method: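 After a 24 h compound incubation, total RNA from MRTU-transfected HepG2 cells was converted to cDNA and reporter sequences PCR-amplified, labelled and profiled by capillary electrophoresis. Gain and loss of signal were referenced to DMSO.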

[10] = ATG_TA_CIS: Attagene CIS-FACTORIAL HepG2 Assay for human TA Basal Promoter (AID 2282964); settings: HepG2 Attagene CIS-factorial TA basal promoter reporter; actives raise or lower the signal
Summary of the method: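 HepG2 cells transiently transfected with multiplexed cis-promoter reporter units, dosed 24 h. Reporter mRNA measured by RT-PCR, 6-FAM labelling, HpaI digestion and capillary electrophoresis; bidirectional fit versus DMSO baseline, serving as background control.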

Measured: AC50

CC(C)CC(=O)OCc1ccccc1
inactive: all assays above

O=S(=O)(O)c1ccc(N=Nc2c(O)ccc3ccccc23)cc1
active: [3] 31.6 µM
inactive: all other assays above

O=C(Cl)c1c(Cl)c(Cl)c(C(=O)Cl)c(Cl)c1Cl
active: [3] 27.9 µM
inactive: all other assays above

CC1(C)CC(O)CC(C)(C)N1[O]
not listed: [9]
inactive: all other assays above

CC(=O)OC1CCCCC1C(C)(C)C (stereo unspecified)
inactive: all assays above

C=C(C)C(=O)OCC(O)COc1ccc(C(C)(C)c2ccc(OCC(O)COC(=O)C(=C)C)cc2)cc1 (stereo unspecified)
inactive: [1] | [5] | [7]
active: [2] 42.2 µM | [3] 2.17 µM | [4] 14.7 µM | [6] 65 µM | [8] 51 µM | [10] 28.3 µM

COc1ccc(C(=O)c2ccccc2)c(O)c1
inactive: [6] | [7] | [8] | [9]
active: [1] 85.9 µM | [2] 149 µM | [3] 26.7 µM | [4] 121 µM | [5] 100 µM | [10] 121 µM

CC(C)(CO)C(O)C(=O)NCCCO (stereo unspecified)
not listed: [9]
inactive: all other assays above

O=C1c2ccccc2C(=O)c2cc(S(=O)(=O)O)ccc21
inactive: all assays above

Cc1ccc([N+](=O)[O-])cc1N
active: [3] 45.4 µM
not listed: [9]
inactive: all other assays above

O=C(Cl)c1ccc(C(=O)Cl)cc1
not listed: [8]
inactive: all other assays above

C=CC(=O)NCOCCCC
active: [3] 36.7 µM
inactive: all other assays above

CCCCCCCCCC(C)=O
not listed: [8]
inactive: all other assays above

CC(C)(C)N
inactive: all assays above

Cn1ccnc1
inactive: all assays above

CCCCNS(=O)(=O)c1ccc(C)cc1
active: [3] 27.5 µM
inactive: all other assays above

C=CC(=O)OCCCCCCCC(C)C
active: [3] 7.99 µM | [4] 71.1 µM | [5] 100 µM
inactive: all other assays above

C=C(C)C(=O)OCCCCCCCCCCCC
active: [3] 30.9 µM
inactive: all other assays above

C=C[C@@]1(C)CC(=O)[C@]2(O)[C@@]3(C)[C@@H](O)CCC(C)(C)[C@@H]3[C@H](O)[C@H](OC(C)=O)[C@@]2(C)O1
active: [1] 0.803 µM | [3] 0.433 µM
inactive: all other assays above

CCC(C)C(=O)OCCc1ccccc1 (stereo unspecified)
inactive: all assays above

CCCCOCCOCCOC(C)=O
inactive: all assays above

CC(=O)CCC1=C(C)CCCC1(C)C
active: [3] 4.36 µM
not listed: [8]
inactive: all other assays above

CCOC(=O)c1ccc(C)cc1
active: [3] 56.8 µM
inactive: all other assays above

O=C(O)CCC(=O)O
not listed: [8]
inactive: all other assays above

O=C(Oc1ccccc1)c1ccccc1C(=O)Oc1ccccc1
active: [3] 24.6 µM
inactive: all other assays above

CCCC(C)C(=O)OCC (stereo unspecified)
inactive: all assays above

Nc1ncnc2nc[nH]c12
inactive: all assays above

CCCCC(C=O)CC (stereo unspecified)
inactive: all assays above

Nc1ccc(C(=O)O)cc1
not listed: [9]
inactive: all other assays above

CC1=CC(C)C(C=O)CC1 (stereo unspecified)
active: [3] 27.7 µM
not listed: [9]
inactive: all other assays above

CCCCCOC(=O)CCCCC
inactive: all assays above

Nc1cccc(N)n1
inactive: all assays above

CCCC1CCCC(=O)O1 (stereo unspecified)
active: [4] 11 µM
inactive: all other assays above

C=CC(=O)OCC(C)OCC(C)OCC(C)OC(=O)C=C (stereo unspecified)
active: [2] 64.5 µM | [3] 2.25 µM | [5] 44.5 µM | [8] 100 µM
inactive: all other assays above

CC1(C)CCC[C@]2(C)[C@H]3CC(=O)O[C@]3(C)CC[C@@H]12
active: [3] 3.61 µM | [8] 32.3 µM
inactive: all other assays above

CCC(=O)C1CC(C(C)C)CC=C1C (stereo unspecified)
active: [3] 4.33 µM
inactive: all other assays above

OCCCc1ccccc1
inactive: all assays above

CC(C)C(=O)OCCOc1ccccc1
active: [3] 4.56 µM
not listed: [5]
inactive: all other assays above

CCC1(C)C(=O)N(Cl)C(=O)N1Cl (stereo unspecified)
active: [2] 49.8 µM | [3] 58.6 µM | [6] 37.9 µM
not listed: [5]
inactive: all other assays above

CC(C)(O)Cc1ccccc1
not listed: [5]
inactive: all other assays above

C=CC(=O)OCCCCCCOC(=O)C=C
active: [2] 75.7 µM
not listed: [5] | [6] | [8]
inactive: all other assays above

O=C(O)C(F)(F)C(F)(F)C(F)(F)C(F)(F)C(=O)O
not listed: [6]
inactive: all other assays above

CC(=O)OC/C=C(/C)CCC=C(C)C
not listed: [6]
inactive: all other assays above

CCC(C)(O)CCCC(C)C (stereo unspecified)
not listed: [5] | [6] | [8]
inactive: all other assays above

C=Cc1ccc(OC(C)=O)cc1
not listed: [5]
inactive: all other assays above

CC(C)COC(=O)CC(C(=O)OCC(C)C)S(=O)(=O)O (stereo unspecified)
active: [3] 29.5 µM
not listed: [5]
inactive: all other assays above

COC(OC)(C(=O)c1ccccc1)c1ccccc1
active: [1] 3.88 µM | [2] 66 µM | [3] 2.19 µM
not listed: [5]
inactive: all other assays above

CC(C)CCCCCOC(=O)CS
active: [3] 11.8 µM
not listed: [4]
inactive: all other assays above

Cc1c(O)cccc1O
active: [3] 127 µM
not listed: [8]
inactive: all other assays above

CCOC(=O)[C@H](O)[C@@H](O)C(=O)OCC
active: [3] 52.4 µM
not listed: [5]
inactive: all other assays above

CCCCOC(=O)CCC(C)=O
not listed: [5] | [9]
inactive: all other assays above

From PubChem BioAssay (EPA / NIEHS)
